The sample as a whole holds a higher share of the strongest signals than the screen did.
Legend:
Assay in all cases: glycan array binding signal (z-score within array); higher = stronger binding
Settings in all cases: glycan notation: IUPAC condensed, linker removed
[1] = biological target: Fuc(a1-3)[Gal(b1-4)]GlcNAc
Procedure, shortened: (§1)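 The Consortium for Functional Glycomics database supplied 3228 glycan arrays, of which those lacking an available protein sequence were dropped. The binding signal, a within-array Z-score, was averaged across arrays of the same protein sequence and across linkers. Negative scores can be read as non-binding.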

Gal(a1-3)Gal(b1-3)GlcNAc = biological target: Gal(a1-3)Gal(b1-3)GlcNAc
Procedure, shortened: as §1

[2] = biological target: Gal(b1-4)GlcNAc(b1-3)Gal(b1-4)GlcNAc
Procedure, shortened: as §1

Gal3S6S(b1-4)GlcNAc6S = biological target: Gal3S6S(b1-4)GlcNAc6S
Procedure, shortened: as §1

Glc(a1-4)Glc = biological target: Glc(a1-4)Glc
Procedure, shortened: as §1

Glc(a1-6)Glc(a1-6)Glc = biological target: Glc(a1-6)Glc(a1-6)Glc
Procedure, shortened: as §1

Glc(b1-4)Glc = biological target: Glc(b1-4)Glc
Procedure, shortened: as §1

GlcA(b1-3)Gal = biological target: GlcA(b1-3)Gal
Procedure, shortened: as §1

[3] = biological target: GlcNAc(a1-3)Gal(b1-4)GlcNAc
Procedure, shortened: as §1

[4] = biological target: Man(a1-2)Man(a1-2)Man(a1-6)[Man(a1-3)]Man
Procedure, shortened: as §1

[5] = biological target: Man(a1-2)Man(a1-3)[Man(a1-6)]Man(a1-6)[Man(a1-2)Man(a1-3)]Man(b1-4)GlcNAc(b1-4)GlcNAc
Procedure, shortened: as §1

[6] = biological target: Neu5Ac(a2-3)Gal(b1-3)[Fuc(a1-4)]GlcNAc
Procedure, shortened: as §1

Neu5Ac(a2-3)Gal(b1-4)Glc = biological target: Neu5Ac(a2-3)Gal(b1-4)Glc
Procedure, shortened: as §1

[7] = biological target: Neu5Ac(a2-3)[GalNAc(b1-4)]Gal(b1-4)GlcNAc
Procedure, shortened: as §1

[8] = biological target: Neu5Gc(a2-3)Gal(b1-3)GlcNAc
Procedure, shortened: as §1

[9] = biological target: Gal(b1-3)GalNAc(b1-4)Gal3S(b1-4)Glc
Procedure, shortened: as §1

[10] = biological target: Gal(b1-3)GalNAc(b1-4)[Neu5Ac(a2-3)]Gal(b1-4)Glc
Procedure, shortened: as §1

[11] = biological target: Gal(b1-3)GalNAc(b1-4)[Neu5Gc(a2-3)]Gal(b1-4)Glc
Procedure, shortened: as §1

[12] = biological target: Gal(b1-3)[Neu5Ac(a2-6)]GalNAc(b1-4)Gal(b1-4)Glc
Procedure, shortened: as §1

[13] = biological target: Gal(b1-4)GlcNAc(b1-2)[Gal(b1-4)GlcNAc(b1-4)]Man(a1-3)[Gal(b1-4)GlcNAc(b1-2)Man(a1-6)]Man(b1-4)GlcNAc(b1-4)GlcNAc
Procedure, shortened: as §1

Gal(b1-4)GlcNAc(b1-3)Fuc = biological target: Gal(b1-4)GlcNAc(b1-3)Fuc
Procedure, shortened: as §1

Glc(a1-3)Glc = biological target: Glc(a1-3)Glc
Procedure, shortened: as §1

[14] = biological target: Glc(a1-3)Glc(a1-3)Man(a1-2)Man(a1-2)Man(a1-3)[Man(a1-3)[Man(a1-6)]Man(a1-6)]Man(b1-4)GlcNAc
Procedure, shortened: as §1

[15] = biological target: Glc(a1-6)Glc(a1-6)Glc(a1-6)Glc(a1-6)Glc
Procedure, shortened: as §1

[16] = biological target: Glc(a1-6)Glc(a1-6)Glc(a1-6)Glc(a1-6)Glc(a1-6)Glc(a1-6)Glc(a1-6)Glc(a1-6)Glc
Procedure, shortened: as §1

Glc(b1-2)Glc = biological target: Glc(b1-2)Glc
Procedure, shortened: as §1

[17] = biological target: Glc(b1-3)Glc(b1-3)Glc(b1-3)Glc(b1-3)Glc(b1-3)Glc(b1-3)Glc(b1-3)Glc(b1-3)Glc(b1-3)Glc(b1-3)Glc
Procedure, shortened: as §1

[18] = biological target: Glc(b1-4)Glc(b1-4)Glc(b1-4)Glc(b1-4)Glc(b1-4)Glc(b1-4)Glc
Procedure, shortened: as §1

[19] = biological target: Glc(b1-4)Glc(b1-4)Glc(b1-4)Glc(b1-4)Glc(b1-4)Glc(b1-4)Glc(b1-4)Glc(b1-4)Glc
Procedure, shortened: as §1

[20] = biological target: Glc(b1-6)Glc(b1-6)Glc(b1-6)Glc
Procedure, shortened: as §1

[21] = biological target: GlcA(b1-3)GlcNAc(b1-4)GlcA(b1-3)GlcNAc(b1-4)GlcA(b1-3)GlcNAc(b1-4)GlcA(b1-3)GlcNAc(b1-4)GlcA(b1-3)GlcNAc(b1-4)GlcA(b1-3)GlcNAc(b1-4)GlcA(b1-3)GlcNAc
Procedure, shortened: as §1

GlcNAc(a1-4)Gal = biological target: GlcNAc(a1-4)Gal
Procedure, shortened: as §1

GlcNAc(b1-2)Man = biological target: GlcNAc(b1-2)Man
Procedure, shortened: as §1

GlcNAc(b1-4)GlcNAc = biological target: GlcNAc(b1-4)GlcNAc
Procedure, shortened: as §1

[22] = biological target: Man(a1-2)Man(a1-2)Man(a1-3)[Man(a1-2)Man(a1-3)[Man(a1-2)Man(a1-6)]Man(a1-6)]Man(b1-4)GlcNAc(b1-4)GlcNAc
Procedure, shortened: as §1

Man(a1-3)[Man(a1-6)]Man = biological target: Man(a1-3)[Man(a1-6)]Man
Procedure, shortened: as §1

Neu5Ac(a2-3)Gal = biological target: Neu5Ac(a2-3)Gal
Procedure, shortened: as §1

[23] = biological target: Neu5Ac(a2-3)Gal(b1-3)GalNAc(b1-4)[Neu5Ac(a2-3)]Gal(b1-4)Glc
Procedure, shortened: as §1

[24] = biological target: Neu5Ac(a2-3)Gal(b1-4)[Fuc(a1-3)]GlcNAc(b1-3)Gal
Procedure, shortened: as §1

[25] = biological target: Neu5Ac(a2-3)[GalNAc(b1-4)]Gal(b1-3)GalNAc(b1-4)[Neu5Ac(a2-3)]Gal(b1-4)Glc
Procedure, shortened: as §1

[26] = biological target: Neu5Ac(a2-3)[GalNAc(b1-4)]Gal(b1-4)Glc
Procedure, shortened: as §1

[27] = biological target: Neu5Ac(a2-8)Neu5Ac(a2-3)[Gal(b1-3)GalNAc(b1-4)]Gal(b1-4)Glc
Procedure, shortened: as §1

Neu5Ac(b2-3)Gal(b1-4)Glc = biological target: Neu5Ac(b2-3)Gal(b1-4)Glc
Procedure, shortened: as §1

Rha(a1-6)Glc = biological target: Rha(a1-6)Glc
Procedure, shortened: as §1

B1: FaeGac (Escherichia coli) (protein)
chain: WMTGDFNGSVDIGGSITADDYRQKWEWKVGTGLNGFGNVLNDLTNGGTKLTITVTGNKPILLGRTKEAFATPVTGGVDGIPHIAFTDYEGASVVLRKPDGETNKNGLAYFVLPMKNAGGTKVGSVKVNASYAGVLGRGGVTSADGELLSLFADGLSSIFYGGLPRGSELSAGSAAAARTKLFGSLSRDDILGQIQRVNANVTSLVDVAGSYRENMEYTDGNVVSAAYALGIANGQTIEATFNQAVTTSTQWSAPLNVAITYY
- glycan array binding signal (z-score) [1]: -0.598
- glycan array binding signal (z-score) (Gal(a1-3)Gal(b1-3)GlcNAc): -0.126
- glycan array binding signal (z-score) [2]: -0.084
- glycan array binding signal (z-score) (Gal3S6S(b1-4)GlcNAc6S): 1.17
- glycan array binding signal (z-score) (Glc(a1-4)Glc): 5.96
- glycan array binding signal (z-score) (Glc(a1-6)Glc(a1-6)Glc): 6.71
- glycan array binding signal (z-score) (Glc(b1-4)Glc): 4.43
- glycan array binding signal (z-score) (GlcA(b1-3)Gal): -0.705
- glycan array binding signal (z-score) [3]: 0.229
- glycan array binding signal (z-score) [4]: 3.1
- glycan array binding signal (z-score) [5]: 0.527
- glycan array binding signal (z-score) [6]: 0.445
- glycan array binding signal (z-score) (Neu5Ac(a2-3)Gal(b1-4)Glc): -0.81
- glycan array binding signal (z-score) [7]: -0.863
- glycan array binding signal (z-score) [8]: -0.826

B2: MIC4-A5 (Toxoplasma gondii), Q9XZH7 (protein)
chain: SPDFHDEVECVHTGNIGSKAQTIGEVKRASSLSECRARCQAEKECSHYTYNVKSGLCYPKRGKPQFYKYLGDMTGSRTCDTS
- glycan array binding signal (z-score) [9]: 5.56
- glycan array binding signal (z-score) [10]: 5.3
- glycan array binding signal (z-score) [11]: 4.89
- glycan array binding signal (z-score) [12]: 6.12
- glycan array binding signal (z-score) [13]: 3.22
- glycan array binding signal (z-score) (Gal(b1-4)GlcNAc(b1-3)Fuc): -0.248
- glycan array binding signal (z-score) (Glc(a1-3)Glc): -0.306
- glycan array binding signal (z-score) [14]: -0.323
- glycan array binding signal (z-score) [15]: -0.323
- glycan array binding signal (z-score) [16]: -0.323
- glycan array binding signal (z-score) (Glc(b1-2)Glc): -0.32
- glycan array binding signal (z-score) [17]: -0.323
- glycan array binding signal (z-score) [18]: -0.323
- glycan array binding signal (z-score) [19]: -0.323
- glycan array binding signal (z-score) [20]: -0.323
- glycan array binding signal (z-score) [21]: -0.323
- glycan array binding signal (z-score) (GlcNAc(a1-4)Gal): -0.323
- glycan array binding signal (z-score) (GlcNAc(b1-2)Man): -0.323
- glycan array binding signal (z-score) (GlcNAc(b1-4)GlcNAc): -0.323
- glycan array binding signal (z-score) [22]: -0.323
- glycan array binding signal (z-score) (Man(a1-3)[Man(a1-6)]Man): -0.323
- glycan array binding signal (z-score) (Neu5Ac(a2-3)Gal): -0.323
- glycan array binding signal (z-score) [23]: -0.191
- glycan array binding signal (z-score) [24]: -0.323
- glycan array binding signal (z-score) [25]: -0.323
- glycan array binding signal (z-score) [26]: -0.311
- glycan array binding signal (z-score) [27]: 6.1
- glycan array binding signal (z-score) (Neu5Ac(b2-3)Gal(b1-4)Glc): -0.32
- glycan array binding signal (z-score) (Rha(a1-6)Glc): -0.322
